{
  "source": "PubChem BioAssay (NCI)",
  "note": "The panel holds about 83,000 compounds, 20% with a hit somewhere; the sample as a whole holds those more often.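 Method: cells in 96-well plates; compound added at one concentration; 48 h incubation; percent growth measured; values under 10 scored active.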 Values without a mark were called inactive. Active and inactive are the calls of the source.",
  "data": [
    {"system": "T-47D breast", "assay": "NCI-60 one-dose screen, 48 h (100 = growth as untreated, 0 = no growth, -100 = all killed)", "details": "10 µM", "method": "Growth inhibition of the T-47D human tumor cell line is measured as a screen for anti-cancer activity. Cells are grown in 96 well plates and exposed to the test compound for 48 hours. Compounds are tested at a single concentration, which is 10^-5 M for most compounds. The reported endpoint is percent growth (GI% or GIPRCNT), where numbers from 0 - 100% represent growth inhibition, and numbers from -100% - 0 represent cell death. For example, a value of 40 represents 60% growth inhibition. A value of 0 means no net growth occurred over the course of the experiment. A value of -40 indicates 40% of cells at the beginning of the experiment died by the end of the experiment. A value of -100 means all cells are dead at the end of the experiment.\nNCI-60 Human Tumor Cell Lines Screen was performed using the standard one-dose NCI protocol, which is described in more detail at https://dtp.cancer.gov/discovery_development/nci-60/default.htm.\nCompounds with GIPRCNT values below 10 were considered active. Activity score was based on GIPRCNT using the following formula: […]\nScore is 0 for GIPRCNT values of 100 or above, 50 for GIPRCNT values of 0, and 100 for GIPRCNT values of -100.", "values": [
      {"smiles": "COc1ccccc1N1CCCSC1=Nc1ccccc1", "growth": "107%"},
      {"smiles": "COc1ccc(-c2onc(N)c2-c2cc(OC)c3c(c2)OCO3)cc1", "growth": "19.3%"},
      {"smiles": "COc1cccc(C2C(C#N)=C(N)Oc3cc(N)ccc32)c1", "note": "(stereo not given)", "growth": "10.4%"},
      {"smiles": "Cc1ccc(NCCN(C)CC(C)O)c2c(=O)c3ccccc3sc12", "note": "(stereo not given)", "growth": "85.2%"},
      {"smiles": "C/C=C/CSC(C)(C)C(=O)NC", "growth": "100%"},
      {"smiles": "O=C(CCC(C(=O)c1ccccc1)c1ccccc1)c1ccccc1", "note": "(stereo not given)", "growth": "66.6%"},
      {"smiles": "CCOC(=O)c1cc(C(=O)c2cc(OC)cc(OC)c2)n2nc(C)ccc12", "growth": "43.9%"},
      {"smiles": "CCOC(=O)c1cc(C(=O)c2ccc(OC)c(OC)c2)n2c1ccc1ccc3cccnc3c12", "growth": "47.5%"},
      {"smiles": "O=C1/C(=C/c2ccc3c(c2)OCO3)SC(=S)N1C1c2ccccc2Oc2ccccc21", "growth": "104%"},
      {"smiles": "CC[C@@H](C(=O)[C@@H](C)[C@@H](O)[C@H](C)[C@@H]1O[C@@H]([C@@H](CC)C(=O)N(CC)CC)CC[C@@H]1C)C1O[C@]2(C=CC(=O)[C@]3(CC[C@@](C)([C@H]4CC[C@](O)(CC)[C@H](C)O4)O3)O2)[C@H](C)C[C@@H]1C", "note": "(stereo not given in full)", "growth": "16.2%"},
      {"smiles": "Oc1ccc(-c2[nH]c3ccccc3c2-c2nc3ccccc3o2)cc1", "growth": "40%"},
      {"smiles": "Fc1ccc(C(c2ccc(F)cc2)C(Cl)Cl)cc1", "growth": "110%"},
      {"smiles": "CC(=O)Nc1cc2c(cc1Cl)Cc1cc(Cl)ccc1-2", "growth": "29.2%"},
      {"smiles": "CN(C)CCC1(c2ccccc2)CCN(C)C1=O", "note": "(stereo not given)", "growth": "104%"},
      {"smiles": "CN(C)CCOc1ccccc1NC1=C(Cl)C(=O)C(Nc2ccccc2OCCN(C)C)=C(Cl)C1=O", "growth": "-37.6% (active)"},
      {"smiles": "CSc1nc2c(c(=O)n1C)CN(Cc1ccccc1)C(=O)CN2", "growth": "95%"},
      {"smiles": "OCCn1cccn1", "growth": "102%"},
      {"smiles": "O=C(NCCCNS(=O)(=O)c1ccc(Cl)cc1)Nc1ccc(-n2cc(-c3ccncc3)c(-c3ccc(Cl)c(O)c3)n2)cc1", "growth": "22.2%"},
      {"smiles": "CC(C)=CCC/C(C)=C/CC/C(C)=C/CC/C=C(\\C)CC/C=C(\\C)CCC(=O)Nc1ccn(C2OC(CO)C(O)C2(F)F)c(=O)n1", "note": "(stereo not given)", "growth": "41%"},
      {"smiles": "CN1CCN(CCC(=O)Nc2cccc(-n3cc(-c4ccncc4)c(-c4ccc(Cl)c(O)c4)n3)c2)CC1", "growth": "62.9%"},
      {"smiles": "CC1C(=NC(=O)c2cnccn2)C(C)C(c2ccc(Cl)cc2)NC1c1ccncc1", "note": "(stereo not given)", "growth": "78%"},
      {"smiles": "O=C(CI)OCC(COC(=O)CI)OC(=O)CI", "growth": "35.4%"},
      {"smiles": "CCOC(=O)c1sc2ncnc(Nc3ccc4c(cnn4C(=O)Nc4ccccc4)c3)c2c1C", "growth": "51.5%"},
      {"smiles": "CCCCc1oc2ccccc2c1C(=O)c1cc(I)c(OCCN(CC)CC)c(I)c1", "growth": "7% (active)"},
      {"smiles": "CCCc1nc(C(C)(C)O)c(C(=O)O)n1Cc1ccc(-c2ccccc2-c2nn[nH]n2)cc1", "growth": "82.1%"},
      {"smiles": "CCOC(=O)c1cc(C(=O)c2cc(OC)cc(OC)c2)n2ncc3ccccc3c12", "growth": "12.8%"},
      {"smiles": "COc1ccc(-c2nn(-c3cccc(Cl)c3)cc2-c2cc(-c3cccs3)[nH]c(=S)n2)cc1", "growth": "41.6%"},
      {"smiles": "Cn1c2ccccc2c2c3[nH][nH]c(=O)c3c3c4ccccc4[nH]c3c21", "growth": "42.9%"},
      {"smiles": "Nc1ccccc1NC(=O)c1ccc(CCCC(=O)Nc2ccc(C3CC3N)cc2)cc1", "note": "(stereo not given)", "growth": "7.85% (active)"},
      {"smiles": "NC1=NC(c2ccc(Cl)cc2)C2=C(N1)/C(=C/c1ccc(Cl)cc1)CCC2", "note": "(stereo not given)", "growth": "102%"},
      {"smiles": "C[N+]1(CCCCC[N+]2(C)CCCC2)CCCC1", "growth": "101%"},
      {"smiles": "Cc1cc(Cl)ccc1Nc1nc(C(F)(F)F)ccc1C(=O)N/N=C/c1cccc(O)c1", "growth": "39.8%"},
      {"smiles": "OCC1OC(n2cnc3c(NCc4ccco4)ncnc32)C(O)C1O", "note": "(stereo not given)", "growth": "8.92% (active)"},
      {"smiles": "CCCc1cn(CC(=O)Nc2nc3ccccc3s2)nn1", "growth": "102%"},
      {"smiles": "O=S(=O)(O)c1ccc(Cl)cc1", "growth": "97.8%"},
      {"smiles": "CN(C)c1nc(N)c2nccnc2n1", "growth": "104%"},
      {"smiles": "COc1cc2cc(Oc3ccc(NC(=O)c4cc(C(F)(F)F)cc(C(F)(F)F)c4)cc3)c(C)nc2cc1OC", "growth": "86.7%"},
      {"smiles": "CCn1cc(C(=O)O)c(=O)c2cc(F)c(N3CCNCC3)cc21", "growth": "124%"},
      {"smiles": "COc1cc(/C=C2\\CCCC3=C2NC(N)=NC3c2cc(OC)c(OC)c(OC)c2)cc(OC)c1OC", "note": "(stereo not given)", "growth": "27.5%"},
      {"smiles": "O=[N+]([O-])c1ccc(/C(=C/c2ccccc2)[n+]2ccccc2)cc1", "growth": "112%"}
    ]}
  ]
}
